The values that follow come from PubChem BioAssay AID488890 (Southern Research Specialized Biocontainment Screening …, 2010).

Hit rate of the full screen: of about 320,000 compounds, about 1,300 (0.41%) were called active. Roughly 3% stayed inconclusive and do not appear here. No rule for the calls is given here. Only a sample is shown. Potency and affinity values are given separately.

This assay is described as follows: growth inhibition of non-replicating M. tuberculosis (AID 488890).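 Also: plate controls were DMSO cells for no effect and high antibiotic wells for full effect.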 The following applies: Mycobacterium tuberculosis non-replicating, at 25 µM, stronger effect = higher value.
For orientation: inhibition means the relative decrease from the control value, in per cent. Regarding `COc1ccc(NC(=O)CSCC(=O)NC2(C)CCS(=O)(=O)C2)cc1` (stereo not drawn), the inhibition is -8.31%. The result for `CCn1ccnc1[C@@H]1C[C@H]2CN(Cc3ccccc3OC)C(=O)[C@]23CCCN13` reads 29.3%; that for `CCN(Cc1ccncc1)C(=S)Nc1ccccc1`, -19.8%; that for `CCOC(=O)C(C)Oc1ccsc1C(=O)OC` (stereo not drawn), 53.8%. To `COc1cc(C=O)c(Cl)cc1OCC(N)=O` belongs -0.64%; to `O=C(Nc1ccccc1N1CCCC1)c1cccnc1Cl`, 7.22%; to `Cc1ccc(NC(=S)N2CCN(S(=O)(=O)c3ccccc3)CC2)cc1`, -12.6%. The result for `O=C(COc1ccc(F)cc1)N1CCCc2ccccc21` reads 74.6%; that for `Cc1ccc(OCC(=O)N2CCc3ccccc32)cc1`, 43%.

`CC(=O)NC(Cc1c[nH]c2ccccc12)C(=O)OCC(=O)Nc1cc(C)on1` (stereo not drawn): the inhibition was -1.64%. Take `Cn1nnnc1Sc1ccc(C(=O)O)cc1[N+](=O)[O-]`: the inhibition was -12.4%. Consider `O=C(O)c1ccc(Sc2nnnn2-c2ccccc2)c([N+](=O)[O-])c1`, for which the inhibition was 29.1%. As to `O=C(c1cc2n(n1)C(C(F)(F)F)CC(c1ccco1)N2)N1CCN(c2ccccn2)CC1` (stereo not drawn), the inhibition was 8.02%.

On to `CCN(Cc1ccccc1)c1ccc(/C=N/N2CCOCC2)cc1`, for which the inhibition was 12.8%. The result for `NC(N)=N/N=C/c1ccccc1` reads 13.1%; that for `O=C1c2ccccc2NC(c2ccco2)N1NS(=O)(=O)c1ccccc1` (stereo not drawn), 1.96%. The result for `O=[N+]([O-])c1ccc(Oc2ccc(-c3nnco3)cc2)c(Cl)c1` reads -9.83%; that for `O=C(CCc1nc(-c2ccccc2Cl)no1)NCc1ccco1`, 43.2%; that for `O=[N+]([O-])c1ccc(NCCO)c2ncccc12`, 9.39%.

In the case of `CCNCCNc1ccc([N+](=O)[O-])c2cccnc12`, the inhibition came out at 79.3%. Take `O=C(CCSc1ccccc1)N1CCN(c2ccccc2)CC1`: the inhibition was found to be 10.9%. The result for `O=C(CCSc1nnc(-c2ccco2)o1)N1CCOCC1` reads 75.9%; that for `O=C(CCSc1ccccc1)N1CCOCC1`, 14.3%; that for `O=C(CCSc1nnc(-c2ccc(O)cc2)o1)N1CCOCC1`, 70.5%. The result for `Cc1cc(OCC(=O)N[C@@H](Cc2c[nH]c3ccccc23)C(=O)O)c2c(C)c(C)c(=O)oc2c1` reads 5.84%. To `O=C(CN1C(=O)C(=O)c2ccccc21)c1ccccc1` belongs 27%; to `COc1ccc(-n2c(-c3ccccc3)cc3c2CCCC3=O)cc1`, 17.2%. `CCCCCCNc1nc(OC)nc(N2CC3CC(C2)c2cccc(=O)n2C3)n1` (stereo not drawn): the inhibition is 3.85%.

As for `COc1ccc(O)cc1`, the inhibition is -8.51%. Turning to `COc1ccc(-c2ccc(OC)cc2)cc1`, the inhibition came to 10.9%. To `COC(=O)c1ccc(COc2ccc(/C=N/O)cc2)o1` belongs 29.5%; to `CCc1ccc(OCc2ccc(C(=O)OC)o2)cc1`, 72.2%. The result for `COc1ccc(-n2cnc3cc(C(=O)N4CCOCC4)ccc32)cc1` reads -8.02%; that for `O=C(NC(Cc1ccccc1)C(=O)O)NC12CC3CC(CC(C3)C1)C2` (stereo not drawn), -6.43%; that for `CCN(CC)CCn1c(=S)[nH]c2cc(C(=O)NCc3ccccc3Cl)ccc2c1=O`, 35%. To `N#CC1=C(N)Oc2n[nH]c(-c3ccccc3)c2C1c1cccnc1` (stereo not drawn) belongs 9.98%; to `Cc1ccc(C2C(C#N)=C(N)Oc3n[nH]c(-c4cccnc4)c32)o1` (stereo not drawn), -0.74%.

For `O=C(OCC(=O)c1cccc2ccccc12)c1ccc(CO)cc1`, the inhibition is 60%. The result for `CCCN(CCC)c1nc2ccccc2n2c(C)nnc12` reads 17.5%; that for `O=C(N/N=C\c1c(O)ccc2ccccc12)c1ccc(Cn2cccn2)o1`, -4.74%.

As to `O=C(N/N=C\c1c(O)ccc2ccccc12)c1ccc(O)cc1`, the inhibition stood at 27.8%. To `CSc1cccc(CN2CCC(Oc3ccc(C(=O)N4CCCCC4)cc3)CC2)c1` belongs 64.2%; to `CCOC(=O)c1c(NC(=O)CSc2nc3cc(Cl)ccc3s2)sc(C(C)=O)c1C`, 2.44%. To `Cc1ccc(/C=N/NC(=O)c2nnn(-c3nonc3N)c2CN(C)C)o1` belongs -3.62%; to `NC(=O)COc1c(-c2ccc(Br)o2)oc2ccccc2c1=O`, -1.98%. To `O=C(Oc1c(-c2ccccc2)oc2ccccc2c1=O)c1ccccc1` belongs 26.1%; to `N#Cc1c(OCC(=O)c2ccccc2)nc2c(c1-c1ccco1)CCc1ccccc1-2`, -14.7%.

As to `NC(=O)Cc1nc(-c2ccc(F)cc2)cs1`, the inhibition is 8.71%. To `Cc1ccc(C(=O)CNc2cccc([N+](=O)[O-])c2)cc1` belongs 11.3%. The result for `O=C(CNc1cccc2ccccc12)c1ccc([N+](=O)[O-])cc1` reads 73.1%; that for `Cc1ccc(NCC(=O)c2ccc([N+](=O)[O-])cc2)cc1`, 68%; that for `O=C(NC(=S)Nc1cccc(F)c1)c1cccc([N+](=O)[O-])c1`, 74%.

For the compound `CCOC(=O)C1=C(C)N(CCCC(=O)O)C(=O)NC1c1ccccc1Cl` (stereo not drawn), the inhibition was determined as 0.44%. As to `CCOC(=O)C(C)/C(C)=N\Nc1ccc([N+](=O)[O-])cc1[N+](=O)[O-]` (stereo not drawn), the inhibition is -5.18%. To `CCCC1CC(c2csc(N)n2)CCO1` (stereo not drawn) belongs -0.79%. The result for `COc1ccc(OC)c(/C=C/C(=O)Oc2ccc(C(C)=O)cc2)c1` reads 64.2%; that for `O=C(Cn1c(SCC(=O)N2CCCc3ccccc32)nc2ccccc21)N1CCCC1`, -11.8%. Turning to `O=C(NNC(=O)c1ccc(Br)cc1)c1ccncc1`, the inhibition worked out at 41.7%.

On to `O=C(NNC(=O)C1CCC1)c1ccc(Br)cc1`, for which the inhibition was determined as 3.14%. As for `C/C(NC1CCCCC1)=C(/C#N)C(=O)NCCN1CCOCC1`, the inhibition came out at 1.64%. To `O=[N+]([O-])c1cnc(Nc2ccccc2)nc1Nc1ccccc1` belongs 0.51%; to `CC(=O)OCC(=O)Nc1ccc([N+](=O)[O-])cc1Cl`, -21.2%; to `Cc1cc(O)c(NC(=O)c2cc([N+](=O)[O-])ccc2Cl)cc1C`, 32.1%. For the compound `CN(C)C(=O)Oc1ccc2ccccc2c1Cl`, the inhibition was 5.7%. To `O=C(CSc1ccccc1F)NCCN1C(=O)CSC1=O` belongs -0.52%; to `O=C(O)CN1C(c2ccccc2)=Nc2ccc(Br)cc2C1c1ccccc1` (stereo not drawn), -0.36%. `CCOC(=O)c1cc2c(ccc3ccccc32)oc1=O`: the inhibition amounted to 74.5%. For the compound `O=C(O)c1cc2c(ccc3ccccc32)oc1=O`, the inhibition was -4.26%. The result for `Cc1cccc(OCC(=O)NCC(C)(C)N2CCOCC2)c1` reads 5.72%.

Turning to `CCOC(=O)N1CCC(c2[nH][nH]c(=O)c2C)CC1`, the inhibition was -7.47%. To `CCCCn1c(=O)c(CCC(=O)OCC(=O)NC(C)c2ccccc2)nc2ccccc21` (stereo not drawn) belongs 55.8%; to `Cc1cccc(-n2c(/C=C/c3ccc([N+](=O)[O-])o3)nc3ccccc3c2=O)c1`, 28.4%. To `Cn1c(/C=C/c2ccccc2[N+](=O)[O-])nc2ccccc2c1=O` belongs -6.23%.

As for `Cc1cc(=O)oc(C)c1C(=O)OCC(=O)c1ccc(Cl)cc1`, the inhibition was found to be 72.7%. With `O=C(NCCCN1CCOCC1)c1cc2ccccc2o1`, the inhibition is -15.4%. Take `Cc1ccc(C2=C(O)c3ccccc3C(=O)C2=O)cc1`: the inhibition is 71.2%. The result for `O=C1C(c2ccncc2)=C(O)c2ccccc21` reads 26.2%; that for `Cc1cccc(NC(=S)N2CCN(c3cc(C)ccc3C)CC2)c1`, -5.31%; that for `O=c1[nH]c2ccccc2nc1-c1ccccc1`, -4.14%. The result for `O=c1[nH]c2ccccc2nc1-c1ccc(Cl)cc1` reads -0.23%; that for `CN(C)CC/C=C1/c2ccccc2Sc2ccc(Cl)cc21`, 75.6%; that for `CN(C)CC/C=C1/c2cc(F)ccc2Sc2ccc(Cl)cc21`, 79.7%. To `Cc1ccc(OCC(=O)N/N=C2/SCC(=O)N2Cc2ccccc2)cc1` belongs 29.3%; to `CC(CN1CCN(C/C=C/c2ccccc2)CC1)c1ccccc1` (stereo not drawn), 2.29%.

For `COC(CNC(=O)c1cccnc1)OC`, the inhibition was -3.72%. Consider `COC(CNC(=O)c1coc2nc3ccccc3nc12)OC`, for which the inhibition is 5.54%. The result for `COc1ccc(Cl)cc1NC(=O)CN(C)C(=O)C12CC3CC(CC(Cl)(C3)C1)C2` reads 41.4%. To `COc1cccc(NC(=O)CCC(=O)NCc2ccco2)c1` belongs -7.17%.

Regarding `CCOc1ccc(C(=O)NCc2cccs2)cc1`, the inhibition was 44.9%. The result for `Cc1ccc(C(=O)O)cc1N1C(=O)c2cccc3c([N+](=O)[O-])ccc(c23)C1=O` reads 3.01%. Regarding `O=C1c2cccc3c([N+](=O)[O-])ccc(c23)C(=O)N1CCc1ccccn1`, the inhibition was found to be 33.7%. The result for `Cc1ccc(N2C(=O)c3cccc4c([N+](=O)[O-])ccc(c34)C2=O)c2cccnc12` reads 7.23%. `CC(=O)Nc1cccc2c1C(=O)N(c1ccc(OC(C)=O)cc1)C2=O`: the inhibition was 19%. The result for `O=C1c2ccccc2C(=O)N1c1ccc(Cl)cn1` reads 7.35%. In the case of `O=C1c2cccc3cccc(c23)C(=O)N1c1ccccn1`, the inhibition was -12.3%. To `O=C1c2ccccc2C(=O)N1c1cc([N+](=O)[O-])ccn1` belongs 4.94%; to `O=C1c2ccc([N+](=O)[O-])cc2C(=O)N1c1ccc(Cl)cn1`, -16.1%. As to `COc1ccc(CCN(C)C(=O)CSc2nnc(-c3ccco3)o2)cc1OC`, the inhibition was -6.6%. For `C=CCn1c(SCC(=O)Nc2ccc(NC(=O)c3ccco3)c(OC)c2)nnc1-c1ccncc1`, the inhibition is 13.9%. As for `Cc1ccccc1OCC(=O)NCCCNC(=O)c1cccnc1`, the inhibition is -5.91%.

For the compound `COc1cccc(-c2nnc(-c3ccco3)o2)c1`, the inhibition worked out at 65.8%. The result for `Cc1ccccc1Oc1ncnc(N)c1[N+](=O)[O-]` reads 6.54%. The result for `Cc1cccc(Oc2ncnc(N)c2[N+](=O)[O-])c1C` reads 29.9%; that for `Cc1ccccc1C(=O)NCC(=O)OCCCOC(=O)CNC(=O)c1ccccc1C`, -9.69%.

For `O=C1CN(C(=O)CNCc2ccccc2Cl)c2ccccc2N1`, the inhibition worked out at 9.45%. Consider `Cc1ccc(-c2cc(-c3ccc(F)cc3)n[nH]2)c(O)c1`, for which the inhibition is -3.72%. The result for `CN(C)CCOC(=O)/C(=C/c1cn(C)c2ccccc12)NC(=O)c1ccccc1` reads -4.57%. As to `Cc1ccc(C(=O)CCS(=O)(=O)c2ccc(F)cc2)cc1`, the inhibition turned out to be 69.2%. The result for `Cc1ccc(S(=O)(=O)CCC(=O)OCC(=O)c2ccc(C)c(C)c2)cc1` reads 73.6%; that for `Cc1ccc(C)c(OCc2nnc(NC(=O)c3ccc4c(c3)OCO4)s2)c1`, 6.85%. Consider `O=C1NC2(CCC3(CC2)OCCO3)NN1c1ccccc1`, for which the inhibition is 14.8%.

As to `O=C1NC2(CCCCC2)NN1c1ccccc1`, the inhibition worked out at 18.6%. The result for `O=C(O)Cc1ccc(Oc2ncc(C(F)(F)F)cc2Cl)cc1` reads -16.8%; that for `Cc1cccc(-c2noc(CCCC(=O)Nc3cccnc3)n2)c1`, 32.7%; that for `O=C(CCCc1nc(-c2ccccc2)no1)Nc1cccnc1`, 34.2%. The result for `O=[N+]([O-])c1ccc2ncnc(Nc3ccc4c(c3)OCCO4)c2c1` reads 21.4%. To `CCOC(=O)c1sc2nc3n(c(=O)c2c1C)CCC3` belongs 1.86%. On to `Cc1c(C(=O)OCc2ccc(F)cc2)sc2nc3n(c(=O)c12)CCC3`, for which the inhibition stood at 29.2%.
